Source: ChEMBL document CHEMBL3433997, “St. Jude Leishmania screening dataset” (2016)

molecular target: Solute carrier family 2, facilitated glucose transporter member 1 (Homo sapiens) (UniProt P11166); experiment: ST_JUDE_LEISH: Cytotoxicity at 2uM final concentration against transgenic Leishmania Mexicana promastigotes LmGLUT1 that are glucose transport deficient and complemented with the human glucose transporter GLUT1. Activity is measured by DNA content using SYBR green in vitro; assay type: functional
Sequence (P11166 whole entry): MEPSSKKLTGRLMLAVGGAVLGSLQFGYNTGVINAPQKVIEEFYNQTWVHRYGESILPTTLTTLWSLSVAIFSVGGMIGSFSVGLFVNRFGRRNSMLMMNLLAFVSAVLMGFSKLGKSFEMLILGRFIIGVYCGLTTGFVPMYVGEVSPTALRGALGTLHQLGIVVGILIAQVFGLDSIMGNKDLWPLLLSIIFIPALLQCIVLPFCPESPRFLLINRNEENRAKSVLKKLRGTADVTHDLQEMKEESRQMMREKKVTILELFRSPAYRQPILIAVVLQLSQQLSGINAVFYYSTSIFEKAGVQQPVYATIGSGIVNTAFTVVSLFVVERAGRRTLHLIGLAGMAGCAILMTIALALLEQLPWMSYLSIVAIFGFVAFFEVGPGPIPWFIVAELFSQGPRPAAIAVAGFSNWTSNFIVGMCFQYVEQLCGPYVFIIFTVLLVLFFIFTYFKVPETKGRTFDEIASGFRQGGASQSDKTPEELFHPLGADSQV

SMILES	inhibition [%]
COc1ccccc1-c1cccc(-c2cccc(NC(=O)c3ccc([N+](=O)[O-])o3)c2)n1	11.2
O=C(/C=C/c1ccc(Cl)c(Cl)c1)NCCCCCCN1CCCN(C(=O)Nc2ccc(Cl)c(Cl)c2)CC1	2.36
CC(C)C(NC(=O)Cc1cccc2ccccc12)C(=O)Nc1cccc(C#N)c1 (stereo not given)	2.08
O=C(Nc1ccc(Cl)c(Cl)c1)Nc1ccc(F)c([N+](=O)[O-])c1	-2.06
COc1c(C2CCN(CCCCNC(=O)c3ccc(C)c(-c4ccc(C(F)(F)F)cc4)c3)CC2)ccc2c1CCCC2	-1.99
O=C(NCC1CCC(C(=O)NCc2cccc3ccccc23)CC1)c1ccc(O)c(-c2ccc(Cl)c(Cl)c2)c1 (stereo not given)	5.23
CN1CCN(C(=O)CN2CCC3(CCC2=O)NC(=O)c2ccccc2O3)CC1 (stereo not given)	3.76
Cc1cc(C(=O)NCc2ccc(-c3c(C)noc3C)cc2)n(-c2ccc(Cl)cc2)n1	8.7
O=C(/C=C/c1ccc(Cl)cc1)NCCCCCN1CCCC(C(=O)Nc2ccc(F)c(Cl)c2)C1 (stereo not given)	2.06
CN1CCC(N2CCC(Oc3cccc(C(=O)NCCCC4CCCC4)c3)CC2)CC1	10.9

molecular target: Hexose transporter 1 (Plasmodium falciparum) (UniProt O97467); experiment: ST_JUDE_LEISH: Cytotoxicity at 2uM final concentration against transgenic Leishmania Mexicana promastigotes LmPfHT that are glucose transport deficient and complemented with the Plasmodium falciparum hexose transporter. Activity is measured by DNA content using SYBR green in vitro; assay type: functional

SMILES	inhibition [%]
Cc1[nH]c(C)c(-c2ccc(OCc3ccccc3C(F)(F)F)nc2)c(=O)c1Br	6.13
CCc1c[nH]c2c(N3CCCC3=O)cc(C(=O)N[C@@H](Cc3ccccc3)[C@H](O)CNC3CCCCC3)cc12	6.05
O=C(Nc1cccc(-c2nn3ccccc3c2-c2ccnc(Nc3cccc(F)c3)n2)c1)c1c(F)ccc(F)c1F	9.13
O=C(Nc1cccc(-c2ccc(-c3nc4cc(C(F)(F)F)ccc4[nH]3)cc2)c1)c1ccoc1	1.44
O=C(Cc1ccccc1)NC(c1ccccc1)c1ccc2cccnc2c1O (stereo not given)	0.51
O=C(CSc1nc(-c2ccccc2Cl)ns1)Nc1ccc2c(c1)OCO2	-0.45
O=C(Nc1ccc(Cl)cc1)c1cccc(S(=O)(=O)NC2CCN(CC3CCCCC3)C2)c1 (stereo not given)	8.41
CC(C)(C)c1ccc(CNC(=O)COc2ccc(-c3nnc(-c4cccc([N+](=O)[O-])c4)o3)cc2[N+](=O)[O-])cc1	-0.74
Cc1nn(-c2ccccc2)nc1C(=O)N(Cc1ccc(-c2ccc(CNCCc3ccc(S(C)(=O)=O)cc3)cn2)cc1)C1CC1	3.85
COc1ccc2cc(CNCCCCCCNCc3ccc4cc(OC)ccc4c3)ccc2c1	107
COc1cc2cc(C(=O)Nc3ccccc3)c(N)nc2cc1OC	1.61
CC(C)c1ccc(NC(=O)NCC2CCCN(CCCCCNC(=O)/C=C/c3ccc(Cl)c(Cl)c3)C2)cc1 (stereo not given)	1.74
N#Cc1ccc(/C=C/C(=O)NCCCCCN2CCN(C(=O)Nc3ccc(Cl)c(C(F)(F)F)c3)CC2)cc1	4.08
Cc1[nH]c(C)c(-c2ccc(CCc3ccc(F)cc3F)cc2)c(=O)c1Cl	1.94
O=C(Nc1ccc(Cl)c(Cl)c1)N1CCc2cc3nccc(N4CCN5CCC[C@H]5C4)c3cc21	4.53
CC(=O)c1c[nH]c(C(=O)Nc2ccc(-c3cn4ccccc4n3)cc2)c1	10.9
C=CCc1cc(Cc2cnc(N)nc2N)cc(CCC)c1O	-0.27
CCOC(=O)NC1=NC(C)(C)N(OCc2cccc3c2ccc2ccccc23)C(NC(=O)OCC)=N1	11.1
Nc1nc(N)c2c(CCc3ccc4ccccc4c3)cccc2n1	1.63
Clc1ccc(C2CCN(CCCOc3ccc4c(c3)CCNCC4)CC2)cc1	40.9

SMILES	inhibition [%]
O=C(Nc1cccc(F)c1)NC1CCN(c2ccnc3cc(Cl)ccc23)CC1	1.28
CCCC(CNCc1cccc(OC(F)(F)C(F)F)c1)CNc1cc(=O)c2ccccc2[nH]1 (stereo not given)	-0.41
O=C1COC2(CN1C1CCN(Cc3ccc(O)cc3Cl)C1)c1ccccc1-c1ccccc12 (stereo not given)	2.74
CS(=O)(=O)N1CC2(CCN(CCC(NC(=O)Nc3ccccc3)c3ccc(Cl)c(Cl)c3)CC2)c2ccccc21 (stereo not given)	3.17
CCOc1c(Br)cc(Cl)cc1CNCCCNc1nc2ccccc2[nH]1	1.74
CN1CCN(c2ccnc3ccc(NC(=O)Nc4ccccc4Br)cc23)CC1	-0.8
COc1ccc(C(=O)Nc2ccc(-c3nc4cc(C)ccc4[nH]3)cc2)cc1OC	2.08
COc1ccc(OC)c(-c2cccc(-c3cccc(NC(=O)c4ccc([N+](=O)[O-])o4)c3)n2)c1	9.55
CCCOc1ccc(C(F)(F)F)cc1NC(=O)c1nc2nc(C)cc(C)n2n1	5.05
CC1CCC2(CC1)N=C(N)N=C(N)N2OCc1cc2ccccc2c2ccccc12 (stereo not given)	2.5
COc1ccccc1-c1cccc(-c2cccc(NC(=O)c3ccc([N+](=O)[O-])o3)c2)n1	16.8
O=C(/C=C/c1ccc(Cl)c(Cl)c1)NCCCCCCN1CCCN(C(=O)Nc2ccc(Cl)c(Cl)c2)CC1	2.49
CC(C)C(NC(=O)Cc1cccc2ccccc12)C(=O)Nc1cccc(C#N)c1 (stereo not given)	3.27
O=C(Nc1ccc(Cl)c(Cl)c1)Nc1ccc(F)c([N+](=O)[O-])c1	0.4
COc1c(C2CCN(CCCCNC(=O)c3ccc(C)c(-c4ccc(C(F)(F)F)cc4)c3)CC2)ccc2c1CCCC2	-1.46
O=C(NCC1CCC(C(=O)NCc2cccc3ccccc23)CC1)c1ccc(O)c(-c2ccc(Cl)c(Cl)c2)c1 (stereo not given)	3.37
CN1CCN(C(=O)CN2CCC3(CCC2=O)NC(=O)c2ccccc2O3)CC1 (stereo not given)	5.1
Cc1cc(C(=O)NCc2ccc(-c3c(C)noc3C)cc2)n(-c2ccc(Cl)cc2)n1	7.89
O=C(/C=C/c1ccc(Cl)cc1)NCCCCCN1CCCC(C(=O)Nc2ccc(F)c(Cl)c2)C1 (stereo not given)	1.34
CN1CCC(N2CCC(Oc3cccc(C(=O)NCCCC4CCCC4)c3)CC2)CC1	10.4
